# Results filed as inconclusive are left out. Where a call stands in place of a potency, no number is given. Active and inactive are the calls of the source. Unless noted, calls follow the shape of the dose curve; as a rule, active = well fitted curve in the direction sought with a large enough effect; inconclusive = small, poorly fitted or top-dose-only effect, or another doubt; inactive = no such curve, though single readings can be large; an effect the other way counts as inactive or inconclusive.
# Experiments:
# [1] = molecular target: Mitogen-activated protein kinase 10 (Mus musculus) (UniProt Q61831); test: JNK3 AlphaScreen Assay (AID 530; active = well fitted curve in either direction with a large enough effect, not every such curve was filed as active;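 also: kinase came from lysate of stimulated human HepG2 cells; signal reports phosphorylation of biotinylated GST-cJun 1-79 at Ser73 with 10 µM ATP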); details: JNK3 lysate, c-Jun phosphorylation; series mostly up to 57.1 µM
# How it was run: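 Activity was read by AlphaScreen after JNK3-containing HepG2 lysate (cytokine pre-activated) phosphorylated biotinylated GST-cJun with 10 uM ATP at room temperature. Phospho-Ser73 cJun antibody with Protein-A acceptor beads provided detection.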
# [2] = molecular target: Cytochrome P450 3A4 (Homo sapiens) (UniProt P08684); test: qHTS Assay for Inhibitors and Substrates of Cytochrome P450 3A4 (AID 884); details: recombinant CYP3A4, Luciferin-PPXE luminescence; series mostly up to 57.1 µM; also: nearly all actives have a fitted effect of over 50% in size; also: potency is read from the fitted curve at half-maximal effect
# How it was run: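 Luminescent readout of luciferin produced by CYP3A4 (20 nM) dealkylation of Luciferin-PPXE, 25 uM (its KM). NADPH-driven reaction ran 60 min at RT after 10 min compound preincubation; data scaled to 57 uM ketoconazole as 100% inhibition.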
# [3] = molecular target: Cytochrome P450 3A4 (Homo sapiens) (UniProt P08684); test: qHTS Assay for Activators of Cytochrome P450 3A4 (AID 885); details: recombinant CYP3A4, Luciferin-PPXE luminescence, 60 min; series mostly up to 57.1 µM; also: nearly all actives have a fitted effect of over 65% in size; also: potency is read from the fitted curve at half-maximal effect
# How it was run: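 CYP3A4 activity: Luciferin-PPXE O-dealkylation, 25uM substrate, 200mM KPO4, RT throughout. Read-out is luciferase luminescence; higher values reflect activation.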
# Cytochrome P450 3A4 (Homo sapiens), sequence (P08684 whole entry, looked up): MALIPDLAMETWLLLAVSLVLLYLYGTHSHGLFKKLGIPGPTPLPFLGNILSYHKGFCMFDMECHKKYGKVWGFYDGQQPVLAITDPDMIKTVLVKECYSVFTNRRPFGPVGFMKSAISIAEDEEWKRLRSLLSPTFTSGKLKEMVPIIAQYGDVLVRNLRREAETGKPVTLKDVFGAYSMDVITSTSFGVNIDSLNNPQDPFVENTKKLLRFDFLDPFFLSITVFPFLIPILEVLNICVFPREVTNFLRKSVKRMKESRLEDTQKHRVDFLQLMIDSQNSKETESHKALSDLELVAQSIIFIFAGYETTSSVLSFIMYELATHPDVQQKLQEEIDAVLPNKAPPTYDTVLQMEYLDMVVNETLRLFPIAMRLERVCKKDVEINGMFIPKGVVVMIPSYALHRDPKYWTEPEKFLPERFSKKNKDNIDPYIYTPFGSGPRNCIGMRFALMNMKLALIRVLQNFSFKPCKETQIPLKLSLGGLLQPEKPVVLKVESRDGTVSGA
SMILES,outcome [1],Potency [2],Potency [3]
COCCNC(=O)[C@@]1(Cc2ccccc2)C=C[C@@H](C)N1C(=O)OC,inactive,inactive,–
CC1(C(=O)O)C=CCN1C(=O)c1ccccc1 (stereo unspecified),inactive,inactive,–
COC(=O)c1ccc(C(NC(=O)OCc2ccccc2)/C(I)=C/[C@@H](C)C(=O)NCc2ccncc2)cc1 (stereo partly specified),inactive,1.58 µM (active),inactive
COC(=O)[C@@]1(Cc2ccccc2)C=C[C@@H](C)N1C(C)=O,inactive,inactive,–
CCCCNC(=O)C(c1ccc(OCC(=O)OC)c(C(=O)OC)c1)N(CCc1ccccc1)C(=O)CCCCCN1C(=O)NC(c2ccc(-c3ccccc3)cc2)C(C(=O)OCc2ccccc2)=C1C (stereo unspecified),inactive,5.01 µM (active),inactive
COC(=O)CNC(=O)[C@@]1(Cc2ccccc2)C=C[C@@H](C)N1C(=O)c1ccccc1,inactive,inactive,–
COC(=O)[C@@H]1CCCN1C(=O)[C@H]1C[C@@H]1[C@H](NC(=O)OCc1ccccc1)c1ccccc1,inactive,10 µM (active),inactive
COCCNC(=O)[C@@]1(C)C=C[C@@H](Cc2ccccc2)N1C(=O)c1ccccc1,inactive,7.94 µM (active),inactive
O=C1C(Cl)=C(NC2CCc3ccccc32)C(=O)c2ncccc21 (stereo unspecified),inactive,1.58 µM (active),inactive
CC(Cc1ccccc1)C(=O)NCc1ccncc1 (stereo unspecified),inactive,2.51 µM (active),inactive
Cc1ccc(CNC(=O)C2(CC(C)C)C=CCN2C(=O)c2ccccc2)o1 (stereo unspecified),inactive,15.8 µM (active),inactive
COC(=O)c1ccc(C(NC(=O)OCc2ccccc2)/C(C)=C/[C@@H](C)C(=O)NCCc2c[nH]c3ccc(OC)cc23)cc1 (stereo partly specified),inactive,2 µM (active),inactive
COC(=O)c1ccc(C(NC(=O)OCc2ccccc2)/C(F)=C/[C@@H](C)C(=O)NCc2ccc(OC)c(OC)c2)cc1 (stereo partly specified),inactive,5.01 µM (active),inactive
COC(=O)c1ccc(C(NC(=O)OCc2ccccc2)/C(=C/[C@@H](C)C(=O)NCc2ccc(S(C)(=O)=O)cc2)c2cccnc2)cc1 (stereo partly specified),inactive,2 µM (active),inactive
COC(=O)c1ccc(C(/C=C/[C@@H](C)C(=O)N(C)Cc2ccccc2)NC(=O)OCc2ccccc2)cc1 (stereo partly specified),inactive,1.58 µM (active),inactive
COC(=O)c1ccc(C(NC(=O)OCc2ccccc2)/C(C)=C/[C@@H](C)C(=O)NCc2cccnc2)cc1 (stereo partly specified),inactive,0.794 µM (active),inactive
CC(C)CC1(C(=O)NCCc2c[nH]c3ccccc23)C=CCN1C(=O)c1ccccc1 (stereo unspecified),inactive,3.16 µM (active),inactive
CC1(C(=O)NCCCNc2ncc(C(F)(F)F)cc2Cl)C=CC2(CCCCC2)N1C(=O)c1ccccc1 (stereo unspecified),inactive,7.94 µM (active),inactive
CN(C)C(=O)[C@@H]1C[C@H]1[C@@H](NC(=O)OCc1ccccc1)c1ccccc1,inactive,10 µM (active),inactive
CC1=C(C(=O)OCc2ccccc2)C(C2CCCCC2)NC(=O)N1CCCCCC(=O)O (stereo unspecified),inactive,inactive,15.8 µM (active)
COC(=O)c1ccc(C(NC(=O)OCc2ccccc2)/C(F)=C/[C@@H](C)C(=O)NCc2cc(F)cc(F)c2)cc1 (stereo partly specified),inactive,3.98 µM (active),inactive
CCCCNC(=O)C(c1ccc(OCC(=O)OC)c(C(=O)OC)c1)N(Cc1ccccn1)C(=O)CCCCCN1C(=O)NC(c2ccc(-c3ccccc3)cc2)C(C(=O)OCc2ccccc2)=C1C (stereo unspecified),inactive,7.94 µM (active),inactive
CCCCCCN(C(=O)CCCCCN1C(=O)NC(c2ccc(-c3ccccc3)cc2)C(C(=O)OCc2ccccc2)=C1C)C(C(=O)NCCCC)c1ccc(O)cc1 (stereo unspecified),inactive,10 µM (active),inactive

SMILES,outcome [1],Potency [2],Potency [3]
C[C@]1(C(=O)NCC2CC2)C=C[C@@H](Cc2ccccc2)N1C(=O)c1ccccc1,inactive,2 µM (active),inactive
C[C@@H]1C=C[C@](Cc2ccccc2)(C(=O)NCCc2c[nH]c3ccccc23)N1C(=O)c1ccccc1,inactive,2.51 µM (active),inactive
COC(=O)c1ccc(C(NC(=O)OCc2ccccc2)/C(C)=C/[C@@H](C)C(=O)N(C)Cc2cccnc2)cc1 (stereo partly specified),inactive,0.794 µM (active),inactive
COC(=O)CNC(=O)[C@@]1(C)C=C[C@@H](Cc2ccccc2)N1C(=O)OC,inactive,12.6 µM (active),inactive
C/C(=C\[C@@H](NP(=O)(c1ccccc1)c1ccccc1)c1ccccc1)CO[Si](c1ccccc1)(c1ccccc1)C(C)(C)C,inactive,2 µM (active),inactive
COC(=O)c1ccc(C(NC(=O)OCc2ccccc2)/C(C)=C/[C@@H](C)C(=O)Nc2ccc(OC)cc2)cc1 (stereo partly specified),inactive,2.51 µM (active),inactive
CC(=O)N1C2(C=CC1(C)C(=O)NCCN1CCOCC1)CCCCC2 (stereo unspecified),inactive,10 µM (active),inactive
COC(=O)c1ccc(C(/C=C/[C@@H](C)C(=O)NCc2ccc(OC)c(O)c2)NC(=O)OCc2ccccc2)cc1 (stereo partly specified),inactive,6.31 µM (active),inactive
CC(Cc1ccccc1)C(=O)N[C@@H](CO)Cc1ccccc1 (stereo partly specified),inactive,15.8 µM (active),inactive
CCC[C@@H]1C[C@@]1(CCC)[C@@H](NP(=O)(c1ccccc1)c1ccccc1)c1ccc(C(=O)OC)cc1,inactive,3.16 µM (active),inactive
CC1(C(=O)NCc2cc(F)cc(C(F)(F)F)c2)C=CC2(CCCCC2)N1C(=O)c1ccccc1 (stereo unspecified),inactive,6.31 µM (active),inactive
CC(=O)N1CC=CC1(C)C(=O)NCc1cc(F)cc(C(F)(F)F)c1 (stereo unspecified),inactive,15.8 µM (active),inactive
CCCCCCN(C(=O)CCCCCN1C(=O)NC(c2ccc(-c3ccccc3)cc2)C(C(=O)OCc2ccccc2)=C1C)C(C)C(=O)NCCCC (stereo unspecified),inactive,3.16 µM (active),inactive
CCNC(=O)[C@H](C)/C=C/C(NC(=O)OCc1ccccc1)c1ccc(C(=O)OC)cc1 (stereo partly specified),inactive,6.31 µM (active),inactive
CC1(C(=O)NCCN2CCOCC2)C=CC2(CCCCC2)N1C(=O)c1ccccc1 (stereo unspecified),inactive,7.94 µM (active),inactive
CCCCCCN(C(=O)CCCCCN1C(=O)NC(C2CCCCC2)C(C(=O)OCc2ccccc2)=C1C)C(C(=O)NCCCC)c1ccc(OCC(=O)OC)c(C(=O)OC)c1 (stereo unspecified),inactive,3.16 µM (active),inactive
Cc1nn(-c2ccccc2)nc1CNC(=O)C(C)Cc1ccccc1 (stereo unspecified),inactive,2.51 µM (active),inactive
CC(C)NC(=O)[C@@H]1C[C@@]1(C)[C@@H](NC(=O)OCc1ccccc1)c1ccccc1,inactive,10 µM (active),inactive
CNC(=O)[C@@H]1C[C@H]1[C@@H](NC(=O)OCc1ccccc1)c1ccccc1,inactive,12.6 µM (active),inactive
COC(=O)c1ccc(C(NC(=O)OCc2ccccc2)/C(I)=C/[C@@H](C)C(=O)Nc2ccccc2)cc1 (stereo partly specified),inactive,2 µM (active),inactive
CC1(C(=O)NCC2CC2)C=CC2(CCCCC2)N1C(=O)c1ccccc1 (stereo unspecified),inactive,7.94 µM (active),inactive
COC(=O)c1ccc(C(NC(=O)OCc2ccccc2)/C(=C/[C@@H](C)C(=O)NCc2ccc(OC)c(OC)c2)c2cccnc2)cc1 (stereo partly specified),inactive,3.16 µM (active),inactive

# Source: PubChem BioAssay (NCATS)
